Experimental data: PubChem BioAssay (NCATS)
“And” between values parts separate entries of the source, which are not always exact repeats. Identical values can stand only once. Inconclusive results are not listed. The source made the active and inactive calls. Unless noted, the call rests on the fitted dose curve; in most records, active means well fitted curve in the direction sought with a large enough effect; inconclusive means small, poorly fitted or top-dose-only effect, or another doubt; inactive means no such curve, though single readings can be large; an effect the other way counts as inactive or inconclusive.

Key:
[1] = Primary qHTS for inhibitors of La Crosse Virus (LACV) - induced cell death in SH-SY5Y cells (AID 1508616);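 further: top concentration of the series differs between compounds; 0% = infected DMSO wells and 100% = uninfected DMSO wells; higher means more rescue of cells from virus-induced death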
Method in brief: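 Cytopathicity rescue screen: compounds pinned onto SH-SY5Y cells, which are then infected with LACV (MOI 0.01) and held 6 days at 37C. Percent activity is scaled between infected DMSO control and uninfected DMSO control.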

[2] = target: Calcium and integrin-binding protein 1 (Homo sapiens) (UniProt Q99828); experiment: Primary qHTS for Identification of Calcium Integrin Binding Protein 1 (CIB1) Competitor (AID 1508620); further: potency means the concentration at half of the fitted maximal effect
Method in brief: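 Fluorescence polarization competition: CIB1-GST (1 uM final) preincubated with compound 15 min at room temperature, then FITC-labeled alphaIIb peptide (100 nM final) added for another 15 min. Polarization read at Ex 480/Em 540.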

[3] = Confirmatory qHTS for small molecule stabilizers of the endoplasmic reticulum resident proteome: Secreted ER Calcium Modulated Protein (SERCaMP) assay (AID 1508628); further: nearly all actives have a fitted effect of over 40% in size; further: potency means the concentration at half of the fitted maximal effect
Method in brief: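 GLuc-SERCaMP-expressing SH-SY5Y cells, pretreated 16 h with compound, are challenged with thapsigargin to empty ER calcium stores; after 4 h, coelenterazine is added directly to the medium and luminescence is imaged.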

[4] = Primary qHTS for small molecule stabilizers of the endoplasmic reticulum resident proteome: Secreted ER Calcium Modulated Protein (SERCaMP) assay (AID 1508630); further: on the % scale 0 is the no-effect control and ±100 the full control effect
Method in brief: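 The SH-SY5Y reporter protocol was run at 3 concentrations up to 38.3 uM (primary) or 11 concentrations (follow-up): 16 h compound, 100 nM thapsigargin for 4 h, then extracellular luciferase luminescence.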

[5] = A High-Content qHTS Against Drug Library for the Identification of Small Molecules that Inhibit DYT1 Early Onset Primary Dystonia-Associated Cell Pathology (AID 1645839; calls by dose curve; further: series mostly up to about 46 µM)
Method in brief: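 Induced EGFP-delE TorsinA cells are imaged after 48 h of compound treatment. Punctate fusion-protein distribution gives the %pathology value, while nuclei counts flag toxicity. Wild-type EGFP-hTOR1A cells define the normal pattern.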

[6] = target: Calcium and integrin-binding protein 1 (Homo sapiens) (UniProt Q99828); experiment: Validation qHTS for Identification of Calcium Integrin Binding protein 1 (CIB1) Competitor (AID 1508618); further: potency means the concentration at half of the fitted maximal effect
Method in brief: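 Displacement of FITC-alphaIIb peptide (100 nM) from CIB1-GST (1 uM) is monitored by polarization in quantitative HTS format; buffer carries 5 mM CaCl2 and 125 mM NaCl at pH 7.4, incubations are at room temperature.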

[7] = target: Single-stranded DNA cytosine deaminase (Homo sapiens) (UniProt Q9GZX7); experiment: Validation qHTS assay for inhibitors of Activation Induced Cytidine Deaminase (AID): AID signal (AID 1347429); further: potency means the concentration at half of the fitted maximal effect
Method in brief: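 AID+UDG coupled FRET deamination; cpds up to 114 uM final; DJC20/DJC23 substrate, 4 hr RT; NaOH stop, 30 min RT; read Ex 540/Em 590.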

[8] = Counterscreen qHTS for small molecule stabilizers of the endoplasmic reticulum resident proteome: GLuc-NoTag assay (AID 1508627); further: potency means the concentration at half of the fitted maximal effect
Method in brief: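 Secreted GLuc lacking the SERCaMP modification is measured in SH-SY5Y cells exposed to compound for 19 h and then to thapsigargin (100 nM, 4 h) to deplete ER calcium; hits retested at 11 concentrations, up to 76.6 uM.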

[9] = Cell Viability qHTS for small molecule stabilizers of the endoplasmic reticulum resident proteome (AID 1508629); conditions: cell viability counter-screen, 100 nM thapsigargin for final 4 h;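 further: human SH-SY5Y neuroblastoma cells carrying the GLuc-SERCaMP reporter; compound exposure about 46 h in total before the viability read; on the % scale 0 is the no-effect control and ±100 the full control effect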
[10] = target: Calcium and integrin-binding protein 1 (Homo sapiens) (UniProt Q99828); experiment: Confirmatory qHTS for Identification of Calcium Integrin Binding Protein 1 (CIB1) Competitor (AID 1508617); conditions: CIB1 binding competition assay, biochemical qHTS; further: potency means the concentration at half of the fitted maximal effect; nearly all actives have a fitted effect of over 65% in size
Method in brief: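 Confirmatory qHTS measures displacement of a FITC-alphaIIb peptide (100 nM) from CIB1-GST (1 uM) by fluorescence polarization. Calcium-containing HEPES buffer, pH 7.4; two 15 min room-temperature incubations.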

Chain of Single-stranded DNA cytosine deaminase (Homo sapiens) (Q9GZX7 whole entry, looked up): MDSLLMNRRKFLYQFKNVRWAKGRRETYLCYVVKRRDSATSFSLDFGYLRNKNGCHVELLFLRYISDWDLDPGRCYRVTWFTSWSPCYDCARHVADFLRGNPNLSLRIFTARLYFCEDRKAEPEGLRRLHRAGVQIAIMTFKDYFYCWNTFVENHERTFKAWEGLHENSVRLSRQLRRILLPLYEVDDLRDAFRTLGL
Chain of Calcium and integrin-binding protein 1 (Homo sapiens) (Q99828 whole entry, looked up): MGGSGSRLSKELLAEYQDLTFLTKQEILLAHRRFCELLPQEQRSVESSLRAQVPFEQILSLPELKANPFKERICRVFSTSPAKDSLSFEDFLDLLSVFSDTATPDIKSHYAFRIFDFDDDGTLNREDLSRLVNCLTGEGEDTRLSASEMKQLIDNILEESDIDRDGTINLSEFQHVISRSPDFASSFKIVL

CS(=O)(=O)CCNCc1ccc(-c2ccc3ncnc(Nc4ccc(OCc5cccc(F)c5)c(Cl)c4)c3c2)o1
inactive: Potency [1] | Potency [2] | Potency [3]

CCOC(=O)Nc1ccc(NCc2ccc(F)cc2)nc1N
inactive: Potency [1] | Potency [2] | Potency [4] | Potency [5]

COc1cc2nc(N3CCN(C(=O)c4ccco4)CC3)nc(N)c2cc1OC
inactive: Potency [1] | Potency [6] | Potency [2]

O=C(C1CCCCC1)N1CC(=O)N2CCc3ccccc3C2C1 (stereo not drawn)
inactive: Potency [1] | Potency [6] | Potency [2] | Potency [5]

CS(=O)(=O)Nc1ccc([N+](=O)[O-])cc1Oc1ccccc1
inactive: Potency [7] | Potency [1] | Potency [4] | Potency [5]

C[C@@H]1CC(=O)NN=C1c1ccc(NN=C(C#N)C#N)cc1
active: Potency [8] 14.1 µM and 28.2 µM | Potency [3] 15.8 µM
inactive: Potency [1] | Potency [2] | max response [9] -18.7% | Potency [4] | Potency [5]

Nc1nnc(-c2cccc(Cl)c2Cl)c(N)n1
inactive: Potency [1] | Potency [6] | Potency [2] | Potency [4] | Potency [5]

CC(=O)OCC(CCn1cnc2cnc(N)nc21)COC(C)=O
inactive: Potency [1] | Potency [6] | Potency [2] | Potency [4] | Potency [5]

Cn1c(=O)c2[nH]cnc2n(C)c1=O
inactive: Potency [1] | Potency [6] | Potency [2] | Potency [4] | Potency [5]

Cc1cn([C@H]2C[C@H](N=[N+]=[N-])[C@@H](CO)O2)c(=O)[nH]c1=O
inactive: Potency [1] | Potency [2] | Potency [5]

Cc1cnc(C(=O)NCCc2ccc(S(=O)(=O)NC(=O)NC3CCCCC3)cc2)cn1
inactive: Potency [7] | Potency [1] | Potency [5]

CC(C(=O)O)c1cccc(C(=O)c2ccccc2)c1 (stereo not drawn)
inactive: Potency [7] | Potency [1] | Potency [5]

CN(C)C(=O)C(CCN1CCC(O)(c2ccc(Cl)cc2)CC1)(c1ccccc1)c1ccccc1
inactive: Potency [7] | Potency [6] | Potency [2]

CN(CCOc1ccc(NS(C)(=O)=O)cc1)CCc1ccc(NS(C)(=O)=O)cc1
inactive: Potency [1] | Potency [6] | Potency [2] | Potency [4] | Potency [5]

CC[C@@]1(O)C(=O)OCc2c1cc1n(c2=O)Cc2cc3c(CN(C)C)c(O)ccc3nc2-1
inactive: Potency [1] | Potency [4] | Potency [5]
active: Potency [6] 14.1 µM | Potency [2] 28.2 µM and 24.1 µM and 31.6 µM

Cc1ccc(-c2cc(C(F)(F)F)nn2-c2ccc(S(N)(=O)=O)cc2)cc1
inactive: Potency [1] | Potency [6] | Potency [2]

CCC1(c2ccccc2)C(=O)NCNC1=O
inactive: Potency [1] | Potency [6] | Potency [2] | Potency [4] | Potency [5]

CC1COc2c(N3CCN(C)CC3)c(F)cc3c(=O)c(C(=O)O)cn1c23 (stereo not drawn)
inactive: Potency [1] | Potency [4] | Potency [5]

CN(Cc1cnc2nc(N)nc(N)c2n1)c1ccc(C(=O)N[C@@H](CCC(=O)O)C(=O)O)cc1
inactive: Potency [7] | Potency [1] | Potency [2] | Potency [4] | Potency [5]

CC1(CN2CCC(n3c(=O)[nH]c4ccccc43)CC2)OCc2ccccc2-n2cccc21 (stereo not drawn)
inactive: Potency [1] | Potency [2]

O=C1c2c(O)ccc(O)c2C(=O)c2c(NCCNCCO)ccc(NCCNCCO)c21
active: Potency [7] 10 µM | Potency [10] 22.4 µM and 20 µM | Potency [6] 20 µM | Potency [2] 30.4 µM and 25.1 µM
inactive: Potency [4] | Potency [5]

COc1ccc(CCN(C)CCCC(C#N)(c2ccc(OC)c(OC)c2)C(C)C)cc1OC (stereo not drawn)
inactive: Potency [8] | max response [9] -5.84% | Potency [4]
active: Potency [3] 20 µM

COC(=O)Nc1nc2ccc(C(=O)c3cccs3)cc2[nH]1
inactive: Potency [7] | Potency [6] | Potency [2] | Potency [5]

CC[N+](CC)(CC)CCOc1cccc(OCC[N+](CC)(CC)CC)c1OCC[N+](CC)(CC)CC
inactive: Potency [7] | Potency [1] | Potency [5]

CN(C)CCCN1c2ccccc2CCc2ccc(Cl)cc21
inactive: Potency [7] | Potency [1] | Potency [3] | max response [9] -4.23% | Potency [4]

CC(C)(C)C(=O)Oc1ccc(S(=O)(=O)Nc2ccccc2C(=O)NCC(=O)O)cc1
inactive: Potency [1] | Potency [6] | Potency [2] | Potency [4] | Potency [5]

Clc1ccc2nsnc2c1NC1=NCCN1
inactive: Potency [7] | Potency [1] | Potency [4] | Potency [5]

CC(C)Cc1ccc(C(C)C(=O)O)cc1 (stereo not drawn)
inactive: Potency [1] | Potency [4] | Potency [5]

Cc1ccccc1N1C(=O)c2cc(S(N)(=O)=O)c(Cl)cc2NC1C (stereo not drawn)
inactive: Potency [7] | Potency [1] | Potency [2] | Potency [5]

Cn1c(=O)c2c(ncn2C)n(C)c1=O
inactive: Potency [7] | Potency [1] | Potency [8] | Potency [3] | max response [9] 8.95% [middle of 5 runs] | Potency [5]

CC(COc1ccccc1)N(CCCl)Cc1ccccc1 (stereo not drawn)
inactive: Potency [7] | Potency [1] | Potency [2] | Potency [5]
